esBAF inh = inhibitors of esBAF chromatin remodeling in mouse ES cells | Bmi1-luciferase knock-in reporter, 24 h; 100% = twice the neutral-well signal | reporter increase, % at 12.5 µM | hit rate 2% among 350,000 | AID 602393; in the data active = activation above about 40%;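 note: 0% = median of the plate's neutral control wells and 100% = double that signal; a rise in the Bmi1 reporter signal indicates esBAF inhibition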
Rtt109 Vps75 = blocks Candida albicans Rtt109/Vps75 acetyltransferase activity. inhibition, % at 34.9 µM. Q5AAJ8. purified Rtt109/Vps75, ThioGlo CoA-SH fluorescence, 4 h. hit rate 0.16% among 330,000. AID 540336;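 active = inhibition of at least 50% in every replicate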
Target sequence (Q5AAJ8 whole entry, looked up): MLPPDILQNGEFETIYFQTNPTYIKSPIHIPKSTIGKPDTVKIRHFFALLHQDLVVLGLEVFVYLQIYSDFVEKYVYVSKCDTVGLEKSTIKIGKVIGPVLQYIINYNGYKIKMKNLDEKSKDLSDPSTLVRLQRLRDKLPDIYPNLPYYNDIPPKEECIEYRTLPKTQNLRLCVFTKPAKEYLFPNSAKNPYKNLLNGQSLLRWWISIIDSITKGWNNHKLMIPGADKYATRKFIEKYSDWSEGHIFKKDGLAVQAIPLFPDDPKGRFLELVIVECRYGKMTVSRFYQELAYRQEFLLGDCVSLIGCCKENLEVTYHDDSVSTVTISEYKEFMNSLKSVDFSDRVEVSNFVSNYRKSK
C2C12 statin = suppression of simvastatin myotoxicity. C2C12 myotubes + simvastatin, ATP luminescence, 48 h; scaled: DMSO 0, geranylgeraniol control 100. rescue of ATP level, % at 7.49 µM. hit rate 0.78% among 330,000;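 active = mean ATP rescue above about 67%, or every replicate alone reaching that limit, limit read from the data, passing the limit was not always enough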;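 note: myotubes were challenged with 10 µM simvastatin during compound exposure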
Wnt act = activates Wnt/beta-catenin signaling in a reporter cell assay. activator, plate reader. activation, % at 9.35 µM. hit rate 1.2% among 300,000. AID 743398; in the data active = activation above about 30%, passing the limit was not always enough;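 note: 0% = neutral control wells and 100% = positive control wells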
MITF act = activators of MITF-driven TRPM1 promoter activity in SK-MEL-5 cells; hit rate 0.75% among 300,000; SK-MEL-5 TRPM1-promoter luciferase, 24 h; % of positive control, neutral wells = 0; activation, % at 12.5 µM;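 active = mean activation of at least 80% with every replicate also reaching 80%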;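 note: 0% = neutral control wells and 100% = parthenolide positive control wells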
* = called active by the depositor. An excerpt weighted towards active compounds, which were near 3.1% of everything screened.

What do the screens show for `CNC(=O)C[C@@H]1CC[C@H]2[C@@H](COc3ccc(NC(=O)C4CC4)cc3C(=O)N2C)O1`?
esBAF inh: -2; C2C12 statin: -21

What do the screens show for `O=C(Nc1cccnc1Cl)c1cc(-c2ccc(F)cc2)on1`?
esBAF inh: 5; Rtt109 Vps75: -3; C2C12 statin: 6; Wnt act: -3; MITF act: 43

Results for CCCCNC(=S)NNC(=O)c1csc(CC)c1 ?
esBAF inh: 19; Rtt109 Vps75: -4; C2C12 statin: -1; Wnt act: 13; MITF act: 4

Results for Cc1ccc(C2=[N+]([O-])C3(CCCCC/C3=N\O)N(O)C2(C)C)o1 (stereo not given) ?
esBAF inh: -1; Rtt109 Vps75: -5; Wnt act: 1; MITF act: -1

What do the screens show for `O=C(c1cn(-c2ccc(Cl)c(Cl)c2)nn1)C1CC1`?
esBAF inh: 10; Rtt109 Vps75: -5; C2C12 statin: 13; Wnt act: 5; MITF act: -12

How did O=C(C1CCOCC1)N1C[C@H]2[C@@H](c3ccccc31)[C@H](CO)N2C(=O)Cc1ccccc1 do in these assays?
esBAF inh: -5; C2C12 statin: -7

How did O=C(C[C@H]1CC[C@H](NC(=O)CN2CCOCC2)[C@H](CO)O1)NC1CCCCC1 do in these assays?
esBAF inh: -5; C2C12 statin: 12

What do the screens show for `c1ccc(CSc2nnc(-c3ccccn3)n2-c2ccccc2)cc1`?
esBAF inh: 1; Rtt109 Vps75: 9; C2C12 statin: 107*; Wnt act: -4

Results for O=C(NCc1ccncc1)Nc1ccccc1Cl ?
esBAF inh: 12; Rtt109 Vps75: 0; C2C12 statin: 116*; Wnt act: 0; MITF act: -13

Results for Cc1ccc(-c2nc3ccc(C)cn3c2Cc2cccc(Cl)c2)cc1 ?
Wnt act: 15

How did O=C(Cc1ccc(F)cc1)Nc1cccc2cccnc12 do in these assays?
Rtt109 Vps75: 63*; Wnt act: -5; MITF act: -2

Results for COc1cc(NC(=O)COc2ccccc2Cl)ccc1NC(=O)c1cccs1 ?
esBAF inh: 26; Rtt109 Vps75: 15; C2C12 statin: -5; Wnt act: -8; MITF act: 35

How did Cn1cnnc1SCCOc1ccc(Cl)cc1 do in these assays?
Rtt109 Vps75: -1; Wnt act: -2; MITF act: 12

How did Cc1ccc(NC(=O)c2c(O)c3ccccc3n(C)c2=O)nc1 do in these assays?
esBAF inh: 48*; Rtt109 Vps75: 1; C2C12 statin: -20

Results for O/N=C/c1ccccc1Oc1ccccc1 ?
esBAF inh: -6; Rtt109 Vps75: -2; C2C12 statin: 86*; Wnt act: -1; MITF act: -2

What do the screens show for `Cc1cc(/C=N/n2cnnc2)c(C)n1-c1ccc(Cl)cc1Cl`?
esBAF inh: 9; Rtt109 Vps75: -6; C2C12 statin: 97*; MITF act: -9

What do the screens show for `Cc1cc(N2CCOCC2)ccc1/C=C1\NC(=O)N(CC(=O)Nc2ccc(F)cc2)C1=O`?
Wnt act: 14; MITF act: 33

How did C/C=C/c1cnc2c(c1)C(=O)N([C@H](C)CO)C[C@H](C)[C@H](CN(C)Cc1ccncc1)O2 do in these assays?
esBAF inh: 2; C2C12 statin: -23

What do the screens show for `O=C(Nc1ccc2c(c1)OCO2)c1cc(-c2ccc(O)cc2)on1`?
esBAF inh: 46*; Rtt109 Vps75: -8; C2C12 statin: 49; Wnt act: 21; MITF act: 77

What do the screens show for `O=C(O)c1ccccc1-c1ccccc1C(=O)Nc1ccc(-c2nc3cc(Cl)ccc3o2)cc1`?
Rtt109 Vps75: 19; Wnt act: 35*; MITF act: 0

What do the screens show for `Cc1nn(-c2ccccc2)c2sc(C(=O)N3CCCCC3)cc12`?
esBAF inh: 45*; Rtt109 Vps75: 4; C2C12 statin: inconclusive; Wnt act: -2; MITF act: 19

How did Cc1ccc(NC(=O)c2ccccc2F)nc1 do in these assays?
esBAF inh: 25; Rtt109 Vps75: -16; C2C12 statin: -3

What do the screens show for `Cc1ccn2cc(-c3cccc(S(=O)(=O)N4CC(C)OC(C)C4)c3)nc2c1` (stereo not given)?
esBAF inh: 8; Rtt109 Vps75: 7; C2C12 statin: -7; Wnt act: 0; MITF act: 0

How did Cc1c(C(=O)Nc2c(F)cccc2F)sc2ncn(CC(=O)N3CCCCC3)c(=O)c12 do in these assays?
esBAF inh: -5; Rtt109 Vps75: 1; C2C12 statin: -11; Wnt act: -2; MITF act: 1

What do the screens show for `Cc1cnc(NC(=O)COc2ccc3c(c2)CCC3)s1`?
esBAF inh: 18; Rtt109 Vps75: -14; C2C12 statin: -26; Wnt act: 43*; MITF act: 40

Results for COC(=O)c1cccc(NC(=O)c2cccc(OC)c2)c1 ?
esBAF inh: 61*; Rtt109 Vps75: 1; C2C12 statin: -30; Wnt act: 28; MITF act: 53

What do the screens show for `C[C@H]1CN([C@@H](C)CO)S(=O)(=O)c2ccc(/C=C/c3ccccc3)cc2O[C@H]1CN(C)C(=O)CN1CCOCC1`?
esBAF inh: 0; C2C12 statin: 13

What do the screens show for `Cc1ccc(-c2csc(NC(=O)c3ccno3)n2)cc1`?
esBAF inh: 60*; Rtt109 Vps75: 3; C2C12 statin: 5; Wnt act: 15; MITF act: 36

What do the screens show for `CCc1c(Cl)nc(N)nc1Nc1ccccc1Cl`?
esBAF inh: 2; Rtt109 Vps75: -3; C2C12 statin: 3; Wnt act: -1; MITF act: -2

How did Cc1c(O)nc(SC2CC(=O)N(c3ccccc3)C2=O)[nH]c1=O (stereo not given) do in these assays?
Rtt109 Vps75: -6; Wnt act: 2; MITF act: -12

What do the screens show for `CC1(O)C(c2ccccc2)=Nc2ccccc21` (stereo not given)?
esBAF inh: 34; C2C12 statin: -10; Wnt act: 61*

How did CCOCCn1c(COc2ccccc2)nc2ccccc21 do in these assays?
esBAF inh: -22; Rtt109 Vps75: -8; C2C12 statin: 122*; MITF act: 15

How did Cc1ccc(NC(=O)c2ccccc2NC(=O)Cc2ccccc2)cc1 do in these assays?
Rtt109 Vps75: 3; Wnt act: 35*; MITF act: 12

Results for O=c1c(-c2ccc(O)cc2O)coc2cc(O)cc(O)c12 ?
esBAF inh: 1; Rtt109 Vps75: -8; C2C12 statin: 4; Wnt act: -2; MITF act: 5

Results for COc1ccccc1-c1c(C)nn2c(N3CCC(C)CC3)cc(C)nc12 ?
esBAF inh: 5; Rtt109 Vps75: 28; C2C12 statin: -13; Wnt act: -5; MITF act: -6

What do the screens show for `Cc1ccc(S(=O)(=O)N[C@H]2CC[C@@H](CCNC(=O)C3CC3)O[C@H]2CO)cc1`?
esBAF inh: -2; C2C12 statin: 2
